Experimental data from PubChem BioAssay (NCI).
This is part of a sample that, as a whole, favours compounds with a hit. Of some 83,000 tested, about 20% had one in any assay.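 Each cell line was grown in a 96-well plate and treated with one concentration of compound for 48 hours. Values below 10 were considered active.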 A number with no mark means an inactive call. Activity calls are given as the source filed them.

What was measured:
Assay in all cases: NCI-60 one-dose screen, 48 h (100 = growth as untreated, 0 = no growth, -100 = all killed)
Conditions in all cases: 10 µM unless noted
[1] = tested on: DU-145 prostate
[2] = tested on: K-562 leukemia
[3] = tested on: MALME-3M melanoma
[4] = tested on: MDA-MB-231 breast
[5] = tested on: RXF 393 renal
[6] = tested on: SF-268 CNS
[7] = tested on: SF-295 CNS
[8] = tested on: SF-539 CNS
[9] = tested on: UACC-257 melanoma
[10] = tested on: M14 melanoma
[11] = tested on: HCT-15 colon
[12] = tested on: HT29 colon
[13] = tested on: SNB-19 CNS
[14] = tested on: U251 CNS
[15] = tested on: PC-3 prostate
[16] = tested on: SK-MEL-5 melanoma
[17] = tested on: UACC-62 melanoma
[18] = tested on: LOX IMVI melanoma
[19] = tested on: SK-MEL-28 melanoma
[20] = tested on: SNB-75 CNS

SMILES | growth [1] | growth [2] | growth [3] | growth [4] | growth [5] | growth [6] | growth [7] | growth [8] | growth [9] | growth [10] | growth [11] | growth [12] | growth [13] | growth [14] | growth [15] | growth [16] | growth [17] | growth [18] | growth [19] | growth [20]
COc1ccc(C/C(C)=C(\c2ccc(OCCN3CCCCCC3)cc2)c2ccc(OC(=O)C3CCCCC3)cc2)cc1 | 72.4% | 9.51% (active) | 66% | 67.6% | 60.4% | 64.2% | 86.1% | 74.7% | 77.5% | 73.1% | 38.7% | -31.8% (active) | 63.3% | 44.1% | 50.7% | 65.4% | 63.5% | 66.8% | 66.9% | 
COc1ccc(S(=O)(=O)NCCNc2nccc(-c3c(-c4cccc(N)c4)nc4sccn34)n2)cc1 | 105% | 88.9% | 101% | 104% | 107% | 99.7% | 99.2% | 110% | 102% | 102% | 101% | 93.5% | 108% | 104% | 83.6% | 98% | 100% | 98.4% | 117% | 
O=C(CN1CCN(c2cc3c(cc2F)c(=O)c(C(=O)N/N=C/c2ccccc2)cn3C2CC2)CC1)N/N=C\c1ccccc1 | 90.4% | 56.6% | 120% | 70.3% | 72.7% | 72.5% | 74.8% | 76.2% | 99% | 74.1% | 53.9% | 73.4% | 74% | 83.7% | 50% | 83% | 71.4% | 72.6% | 88.9% | 
COc1ccc(-c2cc(-c3ccc(N(C)C)cc3)nc(NC(=O)c3ccncc3)n2)cc1 | 102% | 95% | 119% | 111% | 87.3% | 98.1% | 105% | 96.8% | 108% | 104% | 90.4% | 106% | 90.2% | 98% | 83.5% | 89.2% | 101% | 91.7% | 108% | 
O=C(Nc1nc(-c2ccccc2)cc(-c2ccc(Cl)cc2)n1)c1ccncc1 | 103% | 93.5% | 99.3% | 94.8% | 85.7% | 94.5% | 100% | 102% | 104% | 104% | 104% | 96.8% | 90.3% | 93% | 91.4% | 102% | 86.9% | 91.7% | 115% | 
O=C1/C(=C/c2ccc(Cl)c(Cl)c2)CN(C(=O)CCN2CCC(=NO)CC2)C/C1=C\c1ccc(Cl)c(Cl)c1 | -82.8% (active) | -27% (active) | -81.7% (active) | -90.5% (active) | -88.8% (active) | -82.6% (active) | -88.5% (active) | -93.7% (active) | -85.5% (active) | -49.7% (active) | -88.3% (active) | -85.9% (active) | -96% (active) | -93.4% (active) | -71.2% (active) | -93.7% (active) | -92.3% (active) | -90.6% (active) | -92% (active) | 
S=c1[nH]nc(CSc2ncnc3c2c(-c2ccccc2)cn3-c2ccc(Cl)cc2)o1 | 106% | 92.3% | 98.5% | 94.3% | 125% | 97.5% | 102% | 94.7% | 105% | 100% | 117% | 107% | 94.6% | 93.8% | 88.1% | 104% | 89.1% | 90.2% | 115% | 
C=C1CC2(OC1=O)C(=O)N(CCCCCCCCCCCCN1C(=O)C3(CC(=C)C(=O)O3)c3ccccc31)c1ccccc12 (centres undefined) | 98.7% | 6.7% (active) | 75.5% | 55.8% | 52.8% | 93% | 97.6% | 87.3% | 94.9% | 79.4% | 65% | 86.7% | 89.5% | 74.3% | 64.7% | 86.4% | 78.9% | 4.86% (active) | 89.3% | 
CCCCCCCCCC(=O)Oc1ccc(/C(=C(/C)Cc2cccc(OC)c2)c2ccc(OCCN(C)C)cc2)cc1 | 108% | 100% | 115% | 105% | 115% | 100% | 107% | 103% | 110% | 105% | 105% | 109% | 109% | 110% | 110% | 107% | 97.8% | 102% | 114% | 
CC1=CC(=O)CC(C)(C)[C@@]1(O)/C=C/[C@@H](C)O | 108% | 115% | 102% | 93.3% | 93.3% | 98.1% | 91.5% | 102% | 89.1% | 102% | 89.4% | 112% | 97.7% | 90.8% | 101% | 97.4% | 99.7% | 93.7% | 108% | 
COc1ccc(C/C(C)=C(\c2ccc(Cl)cc2)c2ccc(OCCN3CCCCCC3)cc2)cc1 | 106% | 20.7% | 104% | 99.9% | 93.1% | 88.4% | 100% | 90.8% | 94.7% | 90.2% | 43.1% | 15.7% | 84.6% | 64.5% | 69.2% | 80% | 93.2% | 90% | 91% | 
CCCCCCCCCCCCCCCCCCNC(=O)[C@H]1CSC(c2ccc(OC)c(F)c2)N1 (some centres undefined) | 67.1% | 0.509% (active) | -57.4% (active) | -42.8% (active) | -34% (active) | -61% (active) | 87.5% | -15.1% (active) | 70.3% | -76.7% (active) | 71% | 8.84% (active) | 65.1% | -53.1% (active) | 54.2% | 23.8% | -86.5% (active) | 30.1% | -74.5% (active) | 
CCOC(=O)c1cnc2cc(Cl)c(F)cc2c1Nc1cccc(NS(C)(=O)=O)c1 | 101% | 91.4% | 112% | 80.6% | 89.3% | 90.1% | 93.7% | 89.2% | 118% | 113% | 89.3% | 122% | 93.9% | 106% | 101% | 98.3% | 87.8% | 91.2% | 114% | 
COc1cc(NC(N)=NCC(C)(C)COc2ccc(C(F)(F)F)cc2)cnc1C#N | 81.6% | 34.5% | 57.6% | 57% | 41% | 50.4% | 82.9% | 72% | 69.1% | 45.6% | 59.9% | 26.9% | 70.6% | 59.9% | 49.3% | 26.9% | 61.7% | 67.1% | 85.5% | 
C/C(Cc1ccc(Cl)cc1)=C(\c1ccc(OCCN2CCCCCC2)cc1)c1ccc(OC(=O)C2CCCCC2)cc1 | 70.4% | 11.4% | 85.7% | 85.4% | 56.2% | 57% | 89.8% | 74.2% | 91% | 12.7% | 39% | 18.4% | 77.6% | 45% | 51.5% | 83.5% | 68.1% | 65.8% | 61.2% | 
Nc1nc2ccc(-c3nc4ccc5[nH]ncc5c4c4c3CCC4)cc2s1 | 16.5% | 19.4% | -2.7% (active) | 42.2% | -21.9% (active) | 37.7% | 13.6% | 3.96% (active) | 36.9% | 29.1% | 11.3% | 8.06% (active) | 42.6% | 33.9% | 23.1% | 1.24% (active) | -46.2% (active) | 19.6% | 44.5% | 
COc1cc2c(c(OC)c1OC)-c1ccc(N=NC(N)=S)c(=O)cc1[C@@H](NC(C)=O)CC2 | -40.1% (active) | 9.08% (active) | 61.2% | 9.7% (active) | -13.5% (active) | 9.15% (active) | 6.76% (active) | 1.01% (active) | 49.5% | -39.1% (active) | 76.4% | -2.5% (active) | 27.9% | 9.3% (active) | 57.3% | -33.2% (active) | 17.2% | 13.5% | 53.6% | 
CC(=O)O[C@H]1CC[C@]2(C)[C@H]3CC[C@@H]4[C@H]5[C@H](C(C)C)CC[C@]5(C(=O)OCC(CO)(CO)N=C(N)N)CC[C@@]4(C)[C@]3(C)CC[C@H]2C1(C)C | 37.4% | -26.7% (active) | 17% | 42.1% | 40.6% | 77.6% | 100% | 86.4% | 90.2% | 73.4% | 10.4% | -69% (active) | 58.5% | -96.4% (active) | 41.2% | 81.2% | 86.8% | -48.8% (active) | 84.9% | 
Nc1c(C(=O)Nc2cccc3c2OCCO3)sc2nc3c(cc12)CN(Cc1ccccc1)CC3 | 86% | 20.1% | 68.1% | 66.4% | 71.8% | 74.2% | 39.7% | 65.2% | 83% | 54.6% | 42.5% | 35.3% | 60.4% | 56.9% | 55.1% | 60.8% | 49.3% | 53.2% | 75.4% | 
O=C(Nc1ccc(Oc2ccc(F)cc2)c(Cl)c1)c1cccnc1 | 87% | 50.9% | 103% | 93.7% | 90.2% | 95% | 86% | 94.4% | 91.4% | 97.3% | 84.3% | 88.5% | 93.2% | 89% | 90.7% | 79.5% | 81.3% | 91.2% | 103% | 
CC(C)[C@@H]1CC[C@]2(C(=O)NCCCCN=C(N)N)CC[C@]3(C)[C@H](CC[C@@H]4[C@@]5(C)CCC(=O)C(C)(C)[C@@H]5CC[C@]43C)[C@@H]12 | 81.3% | 24.6% | 19% | 74.3% | 93.8% | 54.8% | 102% | 69.5% | 71.1% | 71.2% | 96.4% | 40.2% | 41.9% | 30.8% | 46.6% | 20.4% | 48.2% | 69.9% | 15.6% | 
CN1/C(=C\C=C\C2=[N+](C)c3ccccc3C2(C)C)C(C)(C)c2ccccc21 | 25.2% | 6.42% (active) | -9.73% (active) | 6.24% (active) | -12.4% (active) | 26.4% | -11.3% (active) | 5.93% (active) | -40% (active) | -42.6% (active) |  | -33.9% (active) |  | 9.16% (active) | 2.66% (active) | -98.5% (active) | -77.3% (active) | 0.458% (active) | -25.4% (active) | -5.88% (active)
c1ccc(Sc2ncnc3ccccc23)cc1 | 89.3% | 71.4% | 64.1% | 93% | 83.1% | 70% | 93.7% | 89% | 70.5% | 71% | 75.2% | 88.2% |  | 87.2% | 83.5% | 66.1% | 66.2% | 67.5% | 85.5% | 
CNC(=O)c1cc(Oc2ccc3nc(NC(=O)Nc4ccc(N5CCC(N(C)C)CC5)cc4)sc3c2)ccn1 | 74.1% | 2.09% (active) | 56.1% | 85.6% | 61.5% | 84.7% | 98.9% | 73.4% | 105% | 94% | 74.8% | 20.1% |  | 57.6% | 95.1% | 86.1% | 99.2% | 69.9% | 87.7% | 
O=C1O[C@H]([C@H](O)CO)C(O)=C1O | 100% | 107% | 119% | 97.1% | 100% | 117% | 110% | 108% | 103% | 106% | 103% | 105% | 95.8% | 101% | 96% | 104% | 98.1% | 94.8% | 117% | 
CCNS(=O)(=O)c1ncnc2nc[nH]c12 | 102% | 109% | 116% | 119% | 122% | 132% | 109% | 95.9% | 126% | 119% | 94.3% | 114% |  | -14% (active) | 85.2% |  | 94.7% | 22% | 143% | 
